Measurements as given in PubChem BioAssay (NCATS).
Records with an inconclusive call do not appear. Unmarked numbers belong to inactive results. Calls of active or inactive are those of the source. Calls follow the shape of the dose curve; as a rule, active = well fitted inhibition curve with a large enough effect; inconclusive = small, poorly fitted or top-dose-only effect; inactive = no such curve, though single readings can be large or run the other way.

Experiment: Primary fluorescence-based thiol-reactive (MSTI) qHTS assay for identification of artifact compounds. (AID 1845221); also: nearly all actives have a fitted effect of over 65% in size;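 as to activity change, negative = thiol reactive: thiol-reactive compounds lower the probe fluorescence signal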
Conditions: MSTI thiol-reactivity probe, 1 h; series mostly up to 53.8 µM; activity change, negative = thiol reactive: at the top concentration
Summary of the method: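 Reactivity toward the thiol probe MSTI (4 uM) is scored by fluorescence at Ex/Em 525/598 nm after 1 h at room temperature. Acetyl-MSTI and MSTI define the activity scale.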
Potency is read from the fitted curve at half-maximal effect.

| SMILES | activity change, negative = thiol reactive | Potency |
| --- | --- | --- |
| COc1ccc(-c2ccc3c(N4CCOCC4C)nc(N4CCOCC4C)nc3n2)cc1CO (stereo not drawn) | 30% |  |
| O=C(NCCN1CCOCC1)c1cc2c(Oc3ccc(NC(=O)C4(C(=O)Nc5ccc(F)cc5)CC4)cc3)ccnc2[nH]1 | 348% |  |
| C=C[C@@]1(C)C=C2C(=O)C(O)=C3[C@](C)(C(=O)O)CC[C@@H]4C[C@]34[C@]2(O)C(=O)C1 |  | 13.1 µM (active) |
| CCc1cccc(CC)c1-n1c(C=C(C)C)c(C(=O)N2CCNCC2)cc(-c2nc(-c3ccc(C(F)(F)F)cc3)cs2)c1=O | 286% [at 25.6 µM] |  |
| CCc1cc2c(cc1CC)CC(NCC(O)c1ccc(O)c3[nH]c(=O)ccc13)C2 (stereo not drawn) | -12% |  |
| COCC(=O)NC/C=C/c1ccc2ncnc(Nc3ccc(Oc4ccc(C)nc4)c(C)c3)c2c1 | 1.75% |  |
| O=C(c1c(F)ccc(NS(=O)(=O)N2CC[C@@H](F)C2)c1F)c1c[nH]c2ncc(-c3cnc(C4CC4)nc3)cc12 | 271% |  |
| CN1CCN(c2ccc(-c3cccc(CN4CCOCC4)c3)cc2NC(=O)c2c[nH]c(=O)cc2C(F)(F)F)CC1 | 104% |  |
| CCNC(=O)C#Cc1ccc2c(C(=Nc3ccc(CN(C)C)cc3)c3ccccc3)c(O)[nH]c2c1 | 11.8% [at 25.6 µM] |  |
| CC(CCC1(O)OC2CC3C4CC=C5C[C@@H](O[C@@H]6O[C@H](CO)[C@@H](O[C@@H]7O[C@@H](C)[C@H](O)[C@@H](O)[C@H]7O)[C@H](O)[C@H]6O[C@@H]6O[C@@H](C)[C@H](O)[C@@H](O)[C@H]6O)CC[C@]5(C)C4CC[C@]3(C)[C@@]2(O)[C@@H]1C)CO[C@@H]1O[C@H](CO)[C@@H](O)[C@H](O)[C@H]1O (stereo partly drawn) | 40.3% [at 11.5 µM] |  |
| CCCOc1ccc(CCc2nc3cc(-c4c(C)noc4C)ccc3n2CCN2CCOCC2)cc1 | -8.43% |  |
| CC(C)(O)C1Cc2c(ccc(C(=O)CCc3ccccc3)c2O)O1 (stereo not drawn) | 19.6% |  |
| O=C(N[C@H]1CCN(C(=O)c2cc(C(F)(F)F)cc(C(F)(F)F)c2)[C@H](Cc2ccc(Cl)cc2)C1)c1ccnc2ccccc12 | 1.66% [at 25.6 µM] |  |
| COc1cccc(CN(C(=O)CC(C)(C)C)[C@H]2C[C@H](C(=O)N3CCNCC3)N(Cc3ccc4c(c3)OCO4)C2)c1 | 4.07% |  |
| CC(C)Oc1ccc(-c2cnc3c(-c4ccnc5ccccc45)cnn3c2)cc1 | -2.65% |  |
| Fc1ccc(N2CCN(CCC3OCCc4ccccc43)CC2)cc1 (stereo not drawn) | -13.9% |  |
| O=C(NCC1(N2CCN(c3ccccc3)CC2)CCOCC1)c1cccnc1Sc1ccccc1 | -8.56% |  |

| SMILES | activity change, negative = thiol reactive | Potency |
| --- | --- | --- |
| CC(C)OC(=O)N1CCC(Oc2ncnc3c2cnn3-c2ccc(S(C)(=O)=O)cc2F)CC1 | 34.4% |  |
| O=C(N[C@@H]1CCCc2c1cnn2-c1ccc(F)cc1F)c1ccccn1 | 69.5% |  |
| CN(C)CCn1cc(-c2ccc(F)cc2)c(-n2cccc2)n1 | 1.8% |  |
| CC1(C)CC[C@]2(C(=O)O[C@@H]3O[C@H](CO)[C@@H](O)[C@H](O)[C@H]3O)CC[C@]3(C)C(=CCC4[C@@]5(C)CC[C@H](O[C@@H]6O[C@H](C(=O)O)[C@H](O)[C@H](O)[C@H]6O)C(C)(C)C5CC[C@]43C)[C@@H]2C1 (stereo partly drawn) | 148% [at 25.6 µM] |  |
| C=C1C(=O)O[C@H]2C1CCC(C)=C1C(=O)C=C(C)[C@@]12O (stereo partly drawn) | -4.38% |  |
| O=C(Nc1ccc(Cl)cc1)C1CCCN(C(=O)c2cccc(-c3ccco3)c2)C1 (stereo not drawn) | 305% |  |
| CC1=CC2/C=C(\C)CCC(O)C/C=C/C(=O)OC23C(=O)NC(CC(C)C)C3C1C (stereo not drawn) | 15% [at 25.6 µM] |  |
| Cc1[nH]c2ccccc2c1CCNC(=O)c1cccs1 |  | 8.44 µM (active) |
| C/C=C(\C)C(=O)OC1C[C@@]2(COC(C)=O)O[C@H]2/C=C\[C@@]2(C)O[C@@H]2[C@H]2OC(=O)C(COC(C)=O)=C12 (stereo partly drawn) |  | 13 µM (active) |
| CCC(C)c1ccc(NC(=O)Cn2cnc3c2c(=O)n(C)c(=O)n3C)cc1 (stereo not drawn) | 173% |  |
| C=C1C(=O)O[C@@H]2/C=C(/C)[C@@H](OC(C)=O)C/C=C(\C)C[C@@H](OC(=O)/C(=C/CO)CO)[C@@H]12 | 11.1% [at 25.6 µM] |  |
| CCN(Cc1ccccc1)C(=O)Cn1c(=O)n(C)c2cnc(-c3ccccc3)nc21 | 31.4% |  |
| Cc1cc2sc(NC(=O)Cc3ccccc3)nc2cc1Cl | 32.7% |  |
| O=C(C1CCCCC1)N(CCN1CCN(c2ccccc2O)CC1)c1ccccn1 | -10.1% |  |
| COc1cc(C#N)ccc1S(=O)(=O)Nc1ccc2c(c1)cc(C)c(=O)n2C | 318% |  |
| COc1cc(N2CCC(O)CC2)ccc1Nc1nc(Nc2ccccc2S(=O)(=O)C(C)C)c2[nH]cnc2n1 |  | 1.68 µM (active) |
